Measurements as given in PubChem BioAssay (NCATS).
Unmarked numbers belong to inactive results. Inconclusive results are not listed. A call without a number means that no potency is given here. Calls of active or inactive are those of the source. Unless noted, the call rests on the fitted dose curve; in most records, active means well fitted curve in the direction sought with a large enough effect; inconclusive means small, poorly fitted or top-dose-only effect, or another doubt; inactive means no such curve, though single readings can be large; an effect the other way counts as inactive or inconclusive.

Legend:
[1] = qHTS assay for measurement of the activity of small molecule inhibitors on Zika virus induced Caspase-3 activity in human iPSC derived neural progenitor cells (hNPCs) (AID 1224857); further: nearly all actives have a fitted effect of over 65% in size
Outline: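 Cells were plated at 350 per well and grown 16 to 20 hours. Compound pretreatment lasted one hour, after which ZIKV (2 FFU/cell) was added for 6 hours. Percent inhibition was normalized between uninfected and infected controls.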

[2] = qHTS assay for measurement of the activity of small molecule inhibitors on Zika virus induced Caspase-3 activity in human astrocytoma cells (AID 1224859)
Outline: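 Percent inhibition of virus-induced caspase-3/7 signal is calculated against uninfected and ZIKV-infected control cells. Cells are SNB-19, infected at 2 FFU/cell for 6 h after 1 h compound exposure.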

[3] = qHTS assay to identify small molecule inhibitors of chordoma cells - UCH-1 (AID 1259355); further: nearly all actives have a fitted effect of over 55% in size
Outline: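 Screening used approved and investigational drugs in 15-point titration against 800 seeded cells per well. A fixed combination of auranofin with camptothecin, doxorubicin, rubitecan and topotecan followed compound addition, and growth was scored by CellTiter-Glo after 48hr.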

[4] = qHTS assay to identify small molecule inhibitors of chordoma cells - UCH-2 (AID 1259356); further: series mostly up to about 46 µM
[5] = P-glycoprotein substrates identified in KB-8-5-11 adenocarcinoma cell line, qHTS therapeutic library screen (AID 1346987); further: series mostly up to about 44 µM; nearly all actives have a fitted effect of over 65% in size
Outline: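 Compounds are pinned in dose-response onto KB-8-5-11 cells (500 cells/well, colchicine-free medium) and left 72 h at 37 degree C. CellTiter-Glo luminescence then yields AC50 values.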

[6] = NS1 protein of Zika virus - qHTS assay to identify small molecule inhibitors in human HEK 293 cells (AID 1347053); further: series mostly up to about 46 µM; nearly all actives have a fitted effect of over 55% in size
Outline: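 Compound-treated (1 h pre-infection) HEK 293 cells infected with ZIKV MR766, MOI = 0.5; after 24 h at 37 C, NS1 read by TR-FRET; data normalized to uninfected and infected controls.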

[7] = qHTS of pediatric cancer cell lines to identify multiple opportunities for drug repurposing: Primary screen for TC32 cells (AID 1347089); further: nearly all actives have a fitted effect of over 60% in size; further: potency means the concentration at half of the fitted maximal effect
Outline: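 In the primary qHTS, MIPE compounds were tested at 11 concentrations (0.78 nM to 46 µM) and NPC compounds at 8 (0.59 nM to 46 µM) on TC32 cells for 48 h. CellTiter-Glo luminescence gave viability.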

[8] = Natriuretic polypeptide receptor (hNpr1) antagonism - Pilot counterscreen GloSensor control cell line (AID 1347045; calls by dose curve; further: series mostly up to about 38 µM)
Outline: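 Control counterscreen: luciferase cGMP-biosensor HEK293 cells (no Npr1) received compound for 30 min at room temperature after GloSensor substrate loading. Luminescence was measured before and 20 min after soluble guanylyl cyclase activation by 50 uM nitroprusside.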

[9] = target: Atrial natriuretic peptide receptor 1 (Homo sapiens) (UniProt P16066); assay: Natriuretic polypeptide receptor (hNpr1) antagonism - Pilot screen (AID 1347049; calls by dose curve;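 further: agonist-evoked cGMP luminescence read 20 min after hNppA addition; series mostly up to about 58 µM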)
Chain of Atrial natriuretic peptide receptor 1 (Homo sapiens) (P16066 whole entry, looked up): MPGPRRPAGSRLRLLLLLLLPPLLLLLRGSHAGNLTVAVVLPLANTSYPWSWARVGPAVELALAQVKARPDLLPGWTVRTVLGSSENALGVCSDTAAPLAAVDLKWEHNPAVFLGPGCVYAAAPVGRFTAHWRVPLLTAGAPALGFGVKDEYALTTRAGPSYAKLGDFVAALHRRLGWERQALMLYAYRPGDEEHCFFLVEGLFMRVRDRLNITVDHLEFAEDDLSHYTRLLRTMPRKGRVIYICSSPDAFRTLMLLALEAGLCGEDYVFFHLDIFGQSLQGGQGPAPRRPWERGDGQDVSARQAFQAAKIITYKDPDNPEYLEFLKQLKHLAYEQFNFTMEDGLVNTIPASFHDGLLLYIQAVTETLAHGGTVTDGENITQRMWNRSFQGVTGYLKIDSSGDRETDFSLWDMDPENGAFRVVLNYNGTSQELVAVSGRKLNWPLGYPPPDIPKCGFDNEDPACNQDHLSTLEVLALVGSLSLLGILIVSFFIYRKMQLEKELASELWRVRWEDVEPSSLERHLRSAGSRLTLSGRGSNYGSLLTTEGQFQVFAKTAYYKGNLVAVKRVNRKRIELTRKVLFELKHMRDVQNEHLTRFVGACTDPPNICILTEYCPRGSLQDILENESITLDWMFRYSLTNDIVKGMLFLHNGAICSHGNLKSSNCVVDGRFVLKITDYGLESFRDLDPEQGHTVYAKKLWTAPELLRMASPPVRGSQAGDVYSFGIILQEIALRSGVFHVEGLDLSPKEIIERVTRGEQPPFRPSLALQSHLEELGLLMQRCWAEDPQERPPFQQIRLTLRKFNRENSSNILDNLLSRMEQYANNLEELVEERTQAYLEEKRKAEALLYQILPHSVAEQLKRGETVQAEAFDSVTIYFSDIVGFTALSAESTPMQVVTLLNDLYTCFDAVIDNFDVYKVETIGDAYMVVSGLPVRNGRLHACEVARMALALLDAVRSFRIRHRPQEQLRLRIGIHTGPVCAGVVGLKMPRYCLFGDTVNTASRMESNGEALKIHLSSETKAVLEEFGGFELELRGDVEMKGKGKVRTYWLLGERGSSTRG
Outline: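 cGMP-sensor HEK293/hNpr1 cells, 1500/well, plated overnight at 37C. 2% GloSensor reagent, 2 h RT. Compound (23 nL pin transfer) 30 min RT, baseline luminescence pre-read. 0.1 nM hNppA, 20 min RT, post-read.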

[10] = target: Atrial natriuretic peptide receptor 2 (Homo sapiens) (UniProt P20594); assay: Natriuretic polypeptide receptor (hNpr2) antagonism - Pilot subtype selectivity assay (AID 1347050; calls by dose curve; further: potency means the concentration at half of the fitted maximal effect)
Chain of Atrial natriuretic peptide receptor 2 (Homo sapiens) (P20594 whole entry, looked up): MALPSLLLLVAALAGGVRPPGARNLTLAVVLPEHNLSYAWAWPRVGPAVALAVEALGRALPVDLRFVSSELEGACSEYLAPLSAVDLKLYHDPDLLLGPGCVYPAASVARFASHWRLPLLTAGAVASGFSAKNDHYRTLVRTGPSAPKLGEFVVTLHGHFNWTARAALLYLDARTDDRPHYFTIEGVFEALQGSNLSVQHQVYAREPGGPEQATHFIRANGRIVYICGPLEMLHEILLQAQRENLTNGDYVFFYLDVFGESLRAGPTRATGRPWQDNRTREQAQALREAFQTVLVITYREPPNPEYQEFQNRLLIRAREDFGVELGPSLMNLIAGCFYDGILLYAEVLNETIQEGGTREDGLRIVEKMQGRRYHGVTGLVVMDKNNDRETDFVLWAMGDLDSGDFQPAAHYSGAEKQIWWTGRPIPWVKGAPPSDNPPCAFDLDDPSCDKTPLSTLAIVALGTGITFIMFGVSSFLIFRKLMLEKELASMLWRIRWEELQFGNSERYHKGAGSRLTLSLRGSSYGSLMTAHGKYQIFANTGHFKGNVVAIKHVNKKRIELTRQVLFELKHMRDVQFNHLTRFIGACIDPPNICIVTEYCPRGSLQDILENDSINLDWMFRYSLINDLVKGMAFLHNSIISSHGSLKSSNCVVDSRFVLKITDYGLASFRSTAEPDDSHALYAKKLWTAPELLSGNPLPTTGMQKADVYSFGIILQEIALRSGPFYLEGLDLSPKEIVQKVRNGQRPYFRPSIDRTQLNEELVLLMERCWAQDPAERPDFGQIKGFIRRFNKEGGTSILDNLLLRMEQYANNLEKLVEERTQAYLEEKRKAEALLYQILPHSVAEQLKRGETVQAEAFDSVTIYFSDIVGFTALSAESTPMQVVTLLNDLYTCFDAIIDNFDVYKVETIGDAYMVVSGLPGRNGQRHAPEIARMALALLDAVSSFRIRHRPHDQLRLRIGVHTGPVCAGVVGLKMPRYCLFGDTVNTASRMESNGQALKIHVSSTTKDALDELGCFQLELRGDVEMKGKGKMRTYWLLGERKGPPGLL
Outline: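 Luminescence from a genetically encoded cGMP luciferase biosensor in hNpr2-expressing HEK293 cells is read before and 20 min after adding 1 nM hNppC. Test compounds, in interplate 1:5 titrations, are added 30-50 min ahead of the agonist.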

[11] = target: T1, Tyrosine-protein phosphatase non-receptor type substrate 1 (Homo sapiens) + Leukocyte surface antigen CD47 (Homo sapiens) (UniProt P78324+Q08722); assay: CD47-SIRPalpha protein protein interaction - LANCE assay qHTS validation (AID 1347057; active means well fitted curve in the direction sought with a large enough effect in the signal ratio, with a control signal flat, not every such curve was filed as active; the % refers to the signal ratio; further: series mostly up to about 38 µM)
T1 sequence (P78324 whole entry, looked up, the tested form may be a part): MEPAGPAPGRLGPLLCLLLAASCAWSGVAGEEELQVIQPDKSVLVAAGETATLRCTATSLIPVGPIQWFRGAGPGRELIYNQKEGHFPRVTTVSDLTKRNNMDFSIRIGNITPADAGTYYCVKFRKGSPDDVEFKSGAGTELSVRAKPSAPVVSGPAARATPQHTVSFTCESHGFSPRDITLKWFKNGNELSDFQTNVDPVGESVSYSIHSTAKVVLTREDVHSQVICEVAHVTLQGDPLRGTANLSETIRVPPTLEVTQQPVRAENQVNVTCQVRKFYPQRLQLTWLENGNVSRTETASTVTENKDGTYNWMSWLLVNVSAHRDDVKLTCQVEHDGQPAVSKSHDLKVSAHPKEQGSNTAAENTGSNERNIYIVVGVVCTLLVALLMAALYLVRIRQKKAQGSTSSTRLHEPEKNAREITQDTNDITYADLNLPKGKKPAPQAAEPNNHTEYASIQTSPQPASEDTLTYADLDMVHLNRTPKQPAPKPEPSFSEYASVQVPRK
T1 sequence (Q08722 whole entry, looked up, the tested form may be a part): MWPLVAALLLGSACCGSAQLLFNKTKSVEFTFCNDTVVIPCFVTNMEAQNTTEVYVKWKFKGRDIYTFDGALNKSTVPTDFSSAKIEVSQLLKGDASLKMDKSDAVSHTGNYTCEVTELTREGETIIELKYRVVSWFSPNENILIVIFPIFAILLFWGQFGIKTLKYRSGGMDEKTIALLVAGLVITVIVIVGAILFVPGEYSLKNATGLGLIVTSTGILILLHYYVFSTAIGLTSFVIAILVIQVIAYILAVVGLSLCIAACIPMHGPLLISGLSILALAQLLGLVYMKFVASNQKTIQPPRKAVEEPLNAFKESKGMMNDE
Outline: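 Inhibition of soluble CD47/SIRPalpha ectodomain association by titrated compounds, measured as 665/615 nm time-resolved FRET ratio after sequential 30 min room-temperature incubations.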

[12] = target: T1, Tyrosine-protein phosphatase non-receptor type substrate 1 (Homo sapiens) + Leukocyte surface antigen CD47 (Homo sapiens); assay: CD47-SIRPalpha protein protein interaction - Alpha assay qHTS validation (AID 1347059);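 further: bead proximity luminescence from CD47 binding SIRPalpha after compound preincubation with SIRPalpha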
Outline: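 SIRPalpha-biotin 25 nM + cpd, 30 min RT, dark; add CD47-His 12.5 nM, 30 min; add Ni-NTA/SAV beads 10 ug/mL, 30 min; AlphaScreen. Buffer PBS pH 7.4 + 0.05% IGEPAL CA-630. Non-biotinylated SIRPalpha as control inhibitor.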

[13] = target: Parathyroid hormone/parathyroid hormone-related peptide receptor (Homo sapiens) (UniProt Q03431); assay: qHTS for PTHR1 Agonists: Optimization Screen against the NCGC LOPAC library (AID 1347079);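 further: GloSensor cAMP luminescence in HEK-293 GP2 cells expressing human PTHR1 with IBMX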
Chain of Parathyroid hormone/parathyroid hormone-related peptide receptor (Homo sapiens) (Q03431 whole entry, looked up): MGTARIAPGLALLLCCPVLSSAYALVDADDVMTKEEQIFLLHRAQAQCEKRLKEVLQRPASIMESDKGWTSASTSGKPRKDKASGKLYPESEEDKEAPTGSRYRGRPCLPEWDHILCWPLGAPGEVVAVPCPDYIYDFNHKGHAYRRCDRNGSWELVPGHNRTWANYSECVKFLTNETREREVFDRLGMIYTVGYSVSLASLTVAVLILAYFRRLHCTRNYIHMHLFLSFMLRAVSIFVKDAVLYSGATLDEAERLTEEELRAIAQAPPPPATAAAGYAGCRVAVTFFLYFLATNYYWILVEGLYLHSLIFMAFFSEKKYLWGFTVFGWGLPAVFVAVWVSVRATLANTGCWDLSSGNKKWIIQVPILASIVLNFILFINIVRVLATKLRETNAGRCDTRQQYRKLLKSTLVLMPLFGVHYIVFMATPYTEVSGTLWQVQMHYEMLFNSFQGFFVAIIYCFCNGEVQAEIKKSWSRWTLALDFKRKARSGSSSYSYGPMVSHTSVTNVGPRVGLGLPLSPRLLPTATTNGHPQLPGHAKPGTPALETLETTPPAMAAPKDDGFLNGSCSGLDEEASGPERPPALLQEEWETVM
Outline: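 HEK-293 GP2 cells, PTHR1 + GloSensor cAMP; 3000 cells/well, o/n. Luciferin + IBMX 0.5mM each (stock), 1 hr 37C. Cpd titration, 1 hr 37C. Lum after 15 min RT. Ctrl M-PTH(1-15) top 10uM.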

| SMILES | outcome [1] | outcome [2] | Potency [3] | outcome [4] | Potency [5] | Potency [6] | Potency [7] | outcome [8] | outcome [9] | Potency [10] | outcome [11] | outcome [12] | Potency [13] |
| --- | --- | --- | --- | --- | --- | --- | --- | --- | --- | --- | --- | --- | --- |
| CCCCCCCCCCCCCCCCCCOCC(O)CO (stereo unspecified) | inactive | inactive | inactive | inactive | inactive | inactive | inactive |  |  |  |  |  |  |
| CN1CCOC(c2ccccc2)c2ccccc2C1 (stereo unspecified) | inactive | inactive | inactive | inactive | inactive | inactive | inactive |  |  |  |  |  |  |
| OCc1cc(C(O)CNCCCCCCOCCCCc2ccccc2)ccc1O (stereo unspecified) | inactive | inactive |  | inactive | inactive | inactive | inactive | inactive | inactive | inactive | inactive | inactive | inactive |
| NC(=O)N/N=C/c1ccc([N+](=O)[O-])o1 | inactive | inactive | inactive | inactive |  | inactive | inactive |  |  |  |  |  |  |
| NC1[C@H]2CN(c3nc4c(cc3F)c(=O)c(C(=O)O)cn4-c3ccc(F)cc3F)C[C@@H]12 (stereo partly specified) | inactive | inactive |  | inactive | inactive | inactive |  |  |  |  | inactive | inactive |  |
| O=c1cc[nH]c(=O)[nH]1 | inactive | inactive | inactive | inactive | inactive | inactive | inactive |  |  |  |  |  |  |
| C=Cc1c(C)c2cc3[nH]c(cc4nc(cc5nc(cc1[nH]2)C(C)=C5CCC(=O)O)C(CCC(=O)O)=C4C)c(C)c3C=C | inactive | inactive |  | inactive | inactive | inactive | inactive |  | inactive |  | inactive | inactive | inactive |
| O=C1OC(OC(=O)c2cccnc2Nc2cccc(C(F)(F)F)c2)c2ccccc21 (stereo unspecified) | inactive | inactive | inactive | inactive | inactive | inactive | inactive |  |  |  |  |  |  |
| COCCOC(=O)C1=C(C)NC(C)=C(C(=O)OC/C=C/c2ccccc2)C1c1cccc([N+](=O)[O-])c1 (stereo unspecified) | inactive | inactive | inactive | inactive |  |  | inactive |  | inactive | inactive | inactive |  | inactive |
| CCCCOc1cc(C(=O)OCCN(CC)CC)ccc1N | inactive | inactive | inactive | inactive | inactive | inactive | inactive |  |  |  |  |  |  |
| Nc1ccc(S(=O)(=O)NC(=O)c2ccccc2)cc1 | inactive | inactive | inactive | inactive | inactive | inactive | inactive |  |  |  |  |  |  |
| CCN(CC)CCNC(C(=O)OCCC(C)C)c1ccccc1 (stereo unspecified) | inactive | inactive | inactive | inactive |  | inactive | inactive |  |  |  |  |  |  |
| CC[N+](CC)(CC)CCOc1ccc(/C=C/c2ccccc2)cc1 | inactive | inactive | inactive | inactive | inactive | inactive | 21 µM (active) |  |  |  |  |  |  |
| CC(C(O)c1ccc(O)cc1)N1CCC(Cc2ccccc2)CC1 (stereo unspecified) | inactive | inactive |  | inactive | inactive | inactive | inactive | inactive | inactive | inactive | inactive | inactive | inactive |
| OCCN1CCN(CCCN2c3ccccc3Sc3ccc(Cl)cc32)CC1 | inactive | inactive |  | inactive |  |  |  |  | inactive | 16.5 µM (active) |  |  | inactive |
| CC1=C(/C=C/C(C)=C/C=C/C(C)=C/C(=O)O)C(C)(C)CCC1 | inactive | inactive |  | inactive |  | inactive | inactive |  | inactive | inactive | inactive | inactive | inactive |
| CCN(CC)C(C)CN1c2ccccc2Sc2ccccc21 (stereo unspecified) | inactive | inactive |  | inactive |  | inactive | inactive | inactive | inactive | inactive | inactive | inactive | inactive |
| NC1CCN(c2cccc(Cl)n2)CC1 |  | inactive | inactive | inactive | inactive | inactive | inactive | inactive | inactive | inactive |  |  | inactive |
| CC(C)NC[C@H](O)c1ccc(O)c(O)c1 | inactive | inactive |  |  |  | inactive |  | inactive | inactive | inactive | inactive | inactive |  |
